AMA1-RON2 inh: disrupts binding of P. falciparum AMA1 to RON2 | AlphaScreen AMA1-biotinylated RON2 peptide binding | Potency, µM (highest dose often 58.2 µM), actives largely listed as inhibitors | 360,000 compounds, 0.2% hits | AID 720542; active = well fitted inhibition curve with a large enough effect; inconclusive = small, poorly fitted or top-dose-only effect; inactive = no such curve, though single readings can be large or run the other way; also: nearly all actives have a fitted effect of over 45% in size
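AMA1 (3D7) with his tag at 25 nM final met compounds first, then biotinylated RON2 peptide at 25 nM; detection used donor plus acceptor beads, 10 µg/mL apiece, read by AlphaScreen after 30 min at room temperature.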
CHX counter: counter-screen for Shiga toxin inhibitors: cycloheximide protein synthesis inhibition; cell reporter, cycloheximide protein synthesis inhibition counterscreen; max response, %; 300,000 compounds, 12% hits; AID 2314; in the data active = max response mostly above about 13%, no sharp cut-off; inactive = mostly below about 14%; also: read at 38.3 µM for the half of the compounds with a filed dose
LASV entry inh: Lassa virus entry inhibition; Lassa virus pseudotype entry inhibition, cell reporter; Potency, µM (highest dose often 37.9 µM), actives largely listed as inhibitors; 300,000 compounds, 1.2% hits; AID 540256; calls by dose curve; tested in HEK293 cells; also: nearly all actives have a fitted effect of over 50% in size
Marburg entry inh: Marburg virus entry inhibition | Marburg virus pseudotyped entry inhibition, cell reporter | Potency, µM (top dose mostly 37.8 µM), actives largely listed as inhibitors | 300,000 compounds, 1.8% hits | AID 540276; calls by dose curve; tested in HEK293 cells
Shiga toxin inh: Shiga toxin inhibition; inhibition, % at 38.7 µM; AID 2315; Vero cells, Shiga toxin protein synthesis inhibition reporter; 290,000 compounds, 9.2% hits; in the data active = inhibition mostly above about 28%, no sharp cut-off; inactive = mostly below about 43%
Numbers stand for hits; 0 = inactive; ? = inconclusive; - = no result given. The full list was thinned out, with hits kept by preference.

SMILES	AMA1-RON2 inh	CHX counter	LASV entry inh	Marburg entry inh	Shiga toxin inh
COc1ccc(NC(=O)CN(C)S(=O)(=O)c2ccc(C)cc2)c([N+](=O)[O-])c1	0	0	0	0	0
C/C(=N\Nc1ccc(C(=O)O)cc1)c1ccc(-n2ccnc2)cc1	0	74	?	0	88
CC(=O)Nc1cccc(-c2csc(Nc3ncccn3)n2)c1	-	43.0	-	-	91.2
CCCCn1c(N)c(N(CC(C)C)C(=O)CCC2CCCCC2)c(=O)[nH]c1=O	0	0	0	0	0
CCOC(=O)C(C)N1C(=O)S/C(=C/c2cc(C)n(-c3ccccn3)c2C)C1=O (centres undefined)	0	31.1	0	?	114.3
CC(Sc1ccccc1)C(=O)NNC(=O)c1ccncc1 (centres undefined)	0	-	?	0	-
CCCn1cc(S(=O)(=O)c2cccc(Cl)c2)c(=O)c2cc(F)c(N3CCOCC3)cc21	-	-	0	-	-
CC(=O)c1c(C)[nH]c(C(=O)OCC(=O)N2CCc3ccccc32)c1C	0	24	?	?	0
O=S(=O)(NC1CC2CCC1C2)c1ccc(Br)cc1 (centres undefined)	0	0	0	0	0
CC1=CC[C@@H](C)O[C@@]2(C1)C(=O)Nc1ccccc12	-	-	-	0	-
COc1ccc(C(=O)N2CCCC(Nc3ccc(F)cc3)C2)c(OC)c1 (centres undefined)	0	0	0	?	0
CCc1ccc(-n2nc3cc(C)c(NC(=O)c4ccccc4C)cc3n2)cc1	-	-	0	?	-
Cc1ccc(NC(=O)Cn2ncn3c(cc4ccccc43)c2=O)cc1F	0	0	0	?	0
COc1cc(OC)c(OC)cc1/C=C1\Oc2cc(OS(C)(=O)=O)ccc2C1=O	0	0	0	?	0
CNc1ncc(C(=O)c2ccccc2)s1	0	41	0	?	70
Cc1ccc2nc3ccc(N4CCCCCCC4)nn3c(=O)c2c1	0	28	?	0	56
CC1=CC(c2ccccc2)=Nc2ccc(C)cc2N1	0	57	?	?	43
CC(C(=O)O)c1ccc(C(=O)c2ccccc2)s1 (centres undefined)	0	-	-	-	-
O=C(O)c1cc(-c2ccc(Br)s2)nc2ccccc12	0	17	-	-	34
Cc1cc(/C=C(\C#N)C(=O)N2CCCCC2)cc(C)c1O	0	0	?	?	51
CNNC(=S)NCCC1=CCCCC1	0	15.8	-	-	0
Fc1ccc(F)c(C2=NNC(=NCC3CCCO3)SC2)c1 (centres undefined)	0	33	-	-	131
Nn1c(Nc2ccccc2)nc2ccccc21	0	35.7	0	0	58.1
COc1ccc(-c2csc(NC(=O)C3=NN(c4ccccc4)C(=O)CC3)n2)cc1	0	23	?	?	0
Fc1ccccc1-c1nc(-c2ccccc2)no1	0	40	?	?	68
SMILES	AMA1-RON2 inh	CHX counter	LASV entry inh	Marburg entry inh	Shiga toxin inh
CN(CC(=O)Nc1ccc(S(=O)(=O)N2CCCC2)cc1)Cc1c(F)cccc1Cl	0	0	?	5µM	0
COc1ccc(NC(=O)C2CCCN(c3c4c(nc5ncnn35)CCC4)C2)cc1 (centres undefined)	0	0	0	?	0
O=C(NNC1=C(C(=O)C(F)(F)F)CCC1)c1ccc(Cl)cc1	0	18	0	?	86
Cc1oc(/N=C/c2ccc3c(c2)OCO3)c(C#N)c1C	0	0	0	0	0
CCOCCCNC(=O)c1ccc2c(c1)NC(=O)C(CS(=O)(=O)Cc1ccc(F)cc1Cl)N2 (centres undefined)	-	-	0	-	-
CC(Sc1nccn1C)C(=O)Nc1ccccc1C#N (centres undefined)	-	-	0	0	-
COc1cc2c(cc1NC(=O)C(C)N1CCN(S(=O)(=O)c3ccccc3[N+](=O)[O-])CC1)oc1ccccc12 (centres undefined)	0	27	0	?	55
Cc1cc(C)nc(N(C#N)Cc2ccc(Cl)cc2)n1	0	0	0	0	0
CCOC(=O)c1c(NC(=O)c2nn(CC)cc2Br)c(C#N)cn1-c1ccccc1	0	0	?	?	0
O=C1Nc2ccccc2/C1=C\C(=O)c1ccccc1	0	0	-	-	0
Cc1ccc2nc(NC(=O)C3CCCN(S(=O)(=O)c4cccnc4)C3)sc2c1 (centres undefined)	0	0	-	0	0
Cc1ccc(-c2nnn3c2nc(Cl)c2ccccc23)cc1	0	0	0	0	0
O=c1oc2cc(O)ccc2cc1-c1ccccc1	0	38.1	-	-	53.7
O=C(Nc1ccccc1)c1cccc(N2CCCS2(=O)=O)c1	-	-	0	-	-
O=C(Nc1nccs1)c1ccc(-c2ccc(F)c(Cl)c2)o1	0	45.3	-	-	102.1
c1ccc(CCNc2cnccn2)cc1	0	18	-	-	34

Screens as filed in PubChem.
